SW480 rereplic: DNA re-replication induction in SW480 cells; SW480 DNA re-replication, Hoechst DNA content imaging, 48 h; Potency, µM (series often up to 46.1 µM), for the others: top-dose re-replication activation, actives largely listed as activators; actives 1.8% (n = 340,000); note: potency is the fitted concentration of half-maximal effect; % of control where 0% means no effect; nearly all actives have a fitted effect of over 55% in size
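Per well, 250 cells were exposed to pinned compound for 48 hr. Nuclear DNA was visualised with Hoechst (40 min, 37 C) and total object intensity recorded by fluorescence scanning.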
D3 antag: blocks the human D3 dopamine receptor; max response, negative = inhibition, %; D3R cells, DiscoveRx beta-arrestin luminescence, antagonist mode; stronger effect = lower value; P35462; AID 652054; actives 2.5% (n = 360,000); in the data active = max response below about -50%; inconclusive = no clear call, values can overlap the other calls; note: % is set by controls: 0 for no effect and ±100 for the full control effect
Target sequence (P35462 whole entry, looked up): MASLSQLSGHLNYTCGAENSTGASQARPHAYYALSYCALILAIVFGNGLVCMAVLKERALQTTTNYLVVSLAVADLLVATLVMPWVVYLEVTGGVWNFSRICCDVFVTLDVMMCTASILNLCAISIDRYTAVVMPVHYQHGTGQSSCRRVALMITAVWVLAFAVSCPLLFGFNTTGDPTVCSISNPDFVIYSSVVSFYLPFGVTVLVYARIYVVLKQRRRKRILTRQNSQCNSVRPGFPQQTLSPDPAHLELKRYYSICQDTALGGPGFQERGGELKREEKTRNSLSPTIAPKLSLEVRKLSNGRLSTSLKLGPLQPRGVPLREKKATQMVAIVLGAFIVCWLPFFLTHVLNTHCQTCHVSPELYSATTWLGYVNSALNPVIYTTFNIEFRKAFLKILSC
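Cells expressing the human receptor were seeded at 1500 cells/well, incubated overnight at 37 degrees C in 5% CO2, then exposed to library compounds with dopamine controls for 90 minutes at 37 degrees C before luminescent detection.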
KB-3-1 tox: kills parental KB-3-1 adenocarcinoma cells; KB-3-1 viability, CellTiter-Glo ATP luminescence, 72 h; actives 1.4% (n = 400,000); Potency, µM (highest dose often 46.1 µM), actives largely listed as cytotoxic; note: potency is the fitted concentration of half-maximal effect; % is set by controls: 0 for no effect and ±100 for the full control effect; nearly all actives have a fitted effect of over 60% in size
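Using CellTiter-Glo luminescence, growth of non-resistant KB-3-1 adenocarcinoma cells is assessed 72 h after pin-tool compound addition at 37 °C. Normalized responses across the concentration series yield fitted curves.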
D3 ag: agonists of human D3 dopamine receptor; actives 0.58% (n = 410,000); P35462; D3R DiscoveRx beta-arrestin cells, luminescence, 90 min; max activation, %; AID 652048; in the data active = max activation above about 30%; note: 0% is about no effect
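Cells at 1500/well, incubated overnight, then treated with pinned compounds (dopamine as control) for 90 min at 37 degrees C. DiscoveRx reagent added for 30 - 60 minutes at room temperature; luminescence read.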
MCF10A rereplic: induces DNA re-replication in MCF 10a normal breast cells; MCF 10A DNA re-replication, Hoechst nuclear intensity, 48 h; Potency, µM (doses to about 46.1 µM), inactives show top-dose activity, positive = re-replication, actives largely listed as activators; actives 2.9% (n = 350,000); AID 624296; note: potency is the fitted concentration of half-maximal effect; % of control where 0% means no effect; nearly all actives have a fitted effect of over 50% in size
KB-V1 MDR tox: KB-V1 MDR subline cytotoxicity; KB-V1 MDR cells viability, CellTiter-Glo, 72 h; Potency, µM (top dose mostly 46.1 µM), hits mostly cytotoxic; actives 3.4% (n = 400,000); note: potency is the fitted concentration of half-maximal effect; % is set by controls: 0 for no effect and ±100 for the full control effect; nearly all actives have a fitted effect of over 60% in size
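Following 72 h at 37 degrees C with compound, KB-V1 cell viability was read by CellTiter-Glo luminescence, medium being phenol-red-free DMEM plus 10% FBS; concentration-response parameters came from normalized, curve-fitted qHTS data.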
Starred values were filed as active, the others as inactive; ! = not confirmed by another sample. Only some compounds are listed: those with a hit (about 8.9% of all), similar ones and a draw of the others. Unless noted, calls come from the whole dose curve; as a rule, active = well fitted curve in the direction sought with a large enough effect; inconclusive = small, poorly fitted or top-dose-only effect, or another doubt; inactive = no such curve, though single readings can be large; an effect the other way counts as inactive or inconclusive.

For CCc1c(-c2ccccc2F)ncn1Cc1cccc(-c2ccccc2)c1 the results were D3 antag 0, KB-3-1 tox inconclusive, D3 ag -6 and KB-V1 MDR tox inconclusive.
Cc1cccc(CN2C(=O)c3ccccc3S(=O)(=O)c3ccc(C(=O)N4CCN(c5cc(C)ccc5C)CC4)cc32)c1 was read as KB-3-1 tox inactive, D3 ag 8 and KB-V1 MDR tox inactive.
For CN1CCN(CCNC(=O)c2ccc(CS(=O)c3ccc(Br)cc3)o2)CC1 (stereo not drawn) the results were D3 antag 12, KB-3-1 tox inactive, D3 ag 2 and KB-V1 MDR tox inactive.
Cc1ccc(C(=O)N2CCN(Cc3ccc4c(c3)OCO4)CC2)cc1S(=O)(=O)N1CCOCC1 was read as SW480 rereplic -7%, D3 antag -3, KB-3-1 tox inactive, D3 ag -5, MCF10A rereplic 18% and KB-V1 MDR tox 16µM*.
Screening COc1ccc(NC(=O)C(Cc2ccccc2)NS(=O)(=O)c2ccc3c(c2)CCN3C(C)=O)cc1 (stereo not drawn) returned KB-3-1 tox inactive, D3 ag -4 and KB-V1 MDR tox inactive.
`O=C(COc1ccc(Cl)cc1)Nc1ncc([N+](=O)[O-])s1` gave SW480 rereplic -2%, D3 antag -7, KB-3-1 tox inconclusive, D3 ag 3, MCF10A rereplic inconclusive and KB-V1 MDR tox 13µM*.
For Cc1ccc(C)c(CN2C(=O)c3ccccc3S(=O)(=O)c3ccc(C(=O)NCc4ccccc4)cc32)c1 the results were D3 ag -4.
Screening Cc1cccc(-c2noc(CNC(=O)c3ccccc3Br)n2)c1 returned D3 ag 8.
For CCOc1c(OC)ccc2c3c(c(=O)oc12)CCCC3 the results were SW480 rereplic -12%, D3 antag -16, KB-3-1 tox inactive, D3 ag 3, MCF10A rereplic 15% and KB-V1 MDR tox 8.2µM*.
For COc1cc([N+](=O)[O-])cc2sc(NC(=O)c3c(F)cccc3F)nc12 the results were SW480 rereplic 0%, D3 antag 7, KB-3-1 tox inactive, D3 ag 8, MCF10A rereplic 0.73µM* and KB-V1 MDR tox inactive.
Screening CCC(C)Sc1cc(-c2nc3ccccn3c2NC2CCCCC2)ccc1OC (stereo not drawn) returned SW480 rereplic 16µM*, D3 antag 38, KB-3-1 tox inconclusive, D3 ag 0, MCF10A rereplic 21µM* and KB-V1 MDR tox 12µM*!.
C#CCN(Cc1ccccc1)S(=O)(=O)C=C was read as SW480 rereplic inconclusive, D3 antag 3, KB-3-1 tox inconclusive, D3 ag 6, MCF10A rereplic 26µM* and KB-V1 MDR tox inactive.
For COc1ccc(/C=N\NC(=O)c2ccc(F)cc2)cc1COc1ccccc1C(N)=O the results were SW480 rereplic -6%, D3 antag -16, KB-3-1 tox inactive, D3 ag 0, MCF10A rereplic inconclusive and KB-V1 MDR tox inactive.
Screening c1ccc(-c2nnsc2-c2ccccc2)cc1 returned SW480 rereplic -23%, D3 antag 1, KB-3-1 tox inactive, D3 ag 4, MCF10A rereplic 4% and KB-V1 MDR tox inactive.
Screening CC1CC1C(=O)OCC(=O)NC(=O)c1ccc(C(C)(C)C)cc1 (stereo not drawn) returned SW480 rereplic 10%, D3 antag 19, KB-3-1 tox inactive, D3 ag 39*, MCF10A rereplic 12% and KB-V1 MDR tox inconclusive.
`COc1ccc(Nc2nc(C(C)(C)C)nc3c2nnn3Cc2ccccc2Cl)cc1OC` gave SW480 rereplic -1%, D3 antag -14, KB-3-1 tox inconclusive, D3 ag 3, MCF10A rereplic inconclusive and KB-V1 MDR tox inconclusive.
For CCOC(=O)[C@]12CCCC=C1N(Cc1cccc3ccccc13)C(=O)[C@H](CC(=O)N1CCSCC1)C2 the results were D3 antag 6, KB-3-1 tox inactive, D3 ag -8 and KB-V1 MDR tox 18µM*.
Screening Cc1cccc(NC(=O)c2cccc(N3C(=O)C4C5CCC(C5)C4C3=O)c2)c1C (stereo not drawn) returned SW480 rereplic 4%, D3 antag 3, KB-3-1 tox inactive, D3 ag 3, MCF10A rereplic 2% and KB-V1 MDR tox 8.2µM*.
CCN(C(=O)Cn1nnc2sc3c(c2c1=O)CCC(C(C)(C)C)C3)c1cccc(C)c1 (stereo not drawn) was read as KB-3-1 tox inactive, D3 ag 6 and KB-V1 MDR tox inactive.
COc1ccc(C)cc1NS(=O)(=O)c1ccc(-c2cnc(C3CC3)o2)cc1 was read as SW480 rereplic 0.13µM*, D3 antag -24, KB-3-1 tox 0.21µM*, D3 ag 1, MCF10A rereplic inconclusive and KB-V1 MDR tox inconclusive.
`Cc1sc2nc(-c3ccncc3)[nH]c(=O)c2c1-c1ccccc1` gave SW480 rereplic 0% and MCF10A rereplic 0%.
Screening NC1=NC(c2ccc(Cl)cc2)C(C(=O)c2ccccc2)N1 (stereo not drawn) returned SW480 rereplic inconclusive, D3 antag -6, KB-3-1 tox inconclusive, D3 ag -2, MCF10A rereplic 5.8µM* and KB-V1 MDR tox inactive.
For CC(C)C[C@@H](CNCC(=O)[C@H](CC(=O)O)NC(=O)c1[nH]cnc1C(=O)N[C@H](CN)CC(C)C)NC(=O)c1nc[nH]c1C(=O)N[C@@H](C)C(=O)O the results were SW480 rereplic -8%, D3 antag -53*, KB-3-1 tox inactive, D3 ag 3, MCF10A rereplic -7% and KB-V1 MDR tox inactive.
`COc1ccc(N2CCN(CC(O)COc3ccc(C(C)C)c(C)c3)CC2)cc1` (stereo not drawn) gave KB-3-1 tox inconclusive, D3 ag -8 and KB-V1 MDR tox inconclusive.
Screening COc1cccc(CNc2nc3cc(-c4ccsc4)sc3c(=O)n2C)c1OC returned D3 antag 58, KB-3-1 tox 9.2µM*, D3 ag 14 and KB-V1 MDR tox 2.6µM*.
Cc1c(C(=O)Nc2ccc(Br)cc2F)sc2ncnc(N(C)C3CCCCC3)c12 was read as KB-3-1 tox inactive, D3 ag -5 and KB-V1 MDR tox inactive.
`N#Cc1nc(-c2cccs2)oc1N1CCN(Cc2ccccc2)CC1` gave SW480 rereplic 4%, D3 antag -75*, KB-3-1 tox inactive, D3 ag -43, MCF10A rereplic 1% and KB-V1 MDR tox inactive.
